This is an account of results in PMC10668032, “Altered binding affinity of SIX1-Q177R correlates with enhanced WNT5A and WNT pathway effector expression in Wilms tumor”.

Over roughly 33,000 sequences, “e-score” has its median near -0.053; the highest 2% begin near 0.38. For the sample, the highest values were picked, then their nearest neighbours and some sequences at random.

This test has as its target T1, SIX1 homeodomain (reference allele) (human, UniProt Q15475 108-198).
T1 sequence: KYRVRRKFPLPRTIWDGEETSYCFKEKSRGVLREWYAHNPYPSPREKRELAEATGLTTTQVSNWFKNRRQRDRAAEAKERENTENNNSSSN
Description: universal protein binding microarray; Universal all-10-mer PBM (8x60K, AMADID 030236), 300 nM GST-tagged protein, Alexa Fluor 488 anti-GST; buffer, salt, pH and temperature not stated (as in Berger); high values mean tight binding. To be noted: protein: ivt; tags: N-terminal GST; dsDNA, one strand shown. The essentials: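 Binding of GST-tagged homeodomains is given as 8-mer E-scores from the Universal PBM Analysis Suite. The proteins were produced by in vitro transcription/translation, quantified by anti-GST western blot against a recombinant GST standard curve, and applied in duplicate at 300 nM final concentration to universal 'all 10-mer' protein binding microarrays (8×60K format).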
Regarding ATATTTGA, the binding signal turned out to be 0.173 ± 0.0606 E-score.

CCAGATCA: the binding signal turned out to be 0.39 ± 0.0106 E-score.

For the sequence ATCATAAC, the binding signal is 0.2814 ± 0.00204 E-score.

For the sequence GATATTGA, the binding signal was 0.287 ± 0.088 E-score.

Turning to ATATCTGG, the binding signal is 0.298 ± 0.0486 E-score.

Consider AGGGTGTC, for which the binding signal was 0.4355 ± 0.00243 E-score.

AGATCAGA: the binding signal is 0.215 ± 0.0541 E-score.

Turning to ATGGATCG, the binding signal was 0.345 ± 0.0571 E-score.

For the sequence GGATCCTA, the binding signal worked out at 0.377 ± 0.0205 E-score.

As for AGTTGATA, the binding signal was found to be 0.406 ± 0.0373 E-score.

As to CATGTGAG, the binding signal was determined as 0.152 ± 0.0831 E-score.

Turning to AACGCATA, the binding signal amounted to 0.203 ± 0.0681 E-score.

Take AGATCCAT: the binding signal was determined as 0.254 ± 0.00332 E-score.

Regarding ACGATCCT, the binding signal came to 0.347 ± 0.0269 E-score.

With AACCGATC, the binding signal came out at 0.335 ± 0.00772 E-score.

As for TATCAAAA, the binding signal was found to be 0.342 ± 0.1 E-score.

In the case of CCATATCA, the binding signal was 0.472 ± 0.0124 E-score.

Take CATACCCC: the binding signal stood at 0.258 ± 0.054 E-score.

Take GATCAGAC: the binding signal came out at 0.249 ± 0.0505 E-score.

As for AATCCGGA, the binding signal amounted to 0.276 ± 0.0325 E-score.

On to AACGTATA, for which the binding signal amounted to 0.167 ± 0.109 E-score.

For ACCTTATA, the binding signal came to 0.17 ± 0.0678 E-score.

Consider CGATAGTA, for which the binding signal amounted to 0.263 ± 0.0297 E-score.

In the case of CACGTATA, the binding signal came out at 0.304 ± 0.0586 E-score.

Regarding ATAGCGGC, the binding signal stood at 0.194 ± 0.00861 E-score.

Turning to ATCCCGCG, the binding signal was 0.323 ± 0.0328 E-score.

For the sequence GGAGACAC, the binding signal came out at 0.219 ± 0.0128 E-score.

Turning to AGAGGATA, the binding signal was 0.326 ± 0.0175 E-score.

As to CCCGGGTA, the binding signal came to 0.228 ± 0.0421 E-score.

Consider TCACCCGA, for which the binding signal was 0.157 ± 0.0682 E-score.

With ACACCGCC, the binding signal is 0.321 ± 0.0533 E-score.

For the sequence CCGGTATC, the binding signal came to 0.465 ± 0.014 E-score.

CTATCGTA: the binding signal came to 0.266 ± 0.0154 E-score.

Consider ATTATAGC, for which the binding signal was 0.176 ± 0.0442 E-score.

Take ACGGGATA: the binding signal worked out at 0.376 ± 0.00774 E-score.

On to CTTGATCC, for which the binding signal came to 0.361 ± 0.00995 E-score.

Regarding CATATCTC, the binding signal was found to be 0.342 ± 0.0177 E-score.

Regarding ATACGCCC, the binding signal worked out at 0.275 ± 0.0117 E-score.

ATGAGATA: the binding signal was found to be 0.262 ± 0.0851 E-score.

Consider AGATAAAG, for which the binding signal was 0.183 ± 0.0397 E-score.

With ACACCCCG, the binding signal amounted to 0.353 ± 0.0394 E-score.

Turning to GATCCCCA, the binding signal was 0.387 ± 0.046 E-score.

For the sequence GTGATACA, the binding signal was found to be 0.444 ± 0.0156 E-score.

For the sequence ACACCGGG, the binding signal amounted to 0.301 ± 0.000651 E-score.

As to ATGGGGTA, the binding signal came out at 0.163 ± 0.0446 E-score.

As for CAATGATA, the binding signal is 0.418 ± 0.0312 E-score.

For ATATCTCC, the binding signal was found to be 0.424 ± 0.0218 E-score.

Turning to ATACTAAG, the binding signal was found to be 0.209 ± 0.0591 E-score.

Turning to CCTATCCA, the binding signal was 0.232 ± 0.0293 E-score.

Take GTATCGCA: the binding signal turned out to be 0.431 ± 0.0148 E-score.

As for ATCATGAC, the binding signal was found to be 0.197 ± 0.0404 E-score.

ACTATCAA: the binding signal was 0.253 ± 0.0636 E-score.

As to ACAGGATA, the binding signal stood at 0.236 ± 0.0392 E-score.

Consider GTGATCGA, for which the binding signal was determined as 0.159 ± 0.103 E-score.

On to CCGGATGA, for which the binding signal was 0.275 ± 0.0448 E-score.

Turning to ATCCTGCC, the binding signal amounted to 0.175 ± 0.00513 E-score.

On to CCGGCTAA, for which the binding signal worked out at 0.178 ± 0.0089 E-score.

As to GCTAATCC, the binding signal came to 0.208 ± 0.0144 E-score.

For the sequence CCTATATC, the binding signal was 0.352 ± 0.0286 E-score.

In the case of TAGATACA, the binding signal worked out at 0.25 ± 0.019 E-score.

On to CCCGTCTA, for which the binding signal came to 0.159 ± 0.00699 E-score.

As to AGTATACC, the binding signal came out at 0.389 ± 0.0206 E-score.

In the case of CAGTGTAG, the binding signal worked out at 0.161 ± 0.0252 E-score.

On to AGGGTGTA, for which the binding signal was found to be 0.313 ± 0.048 E-score.

On to ACACCGCT, for which the binding signal was 0.224 ± 0.00469 E-score.

ATACGTCC: the binding signal was determined as 0.24 ± 0.0851 E-score.

As for GAAGATCA, the binding signal is 0.196 ± 0.071 E-score.

In the case of TATATAAA, the binding signal came to 0.197 ± 0.00308 E-score.

Consider ACCACACC, for which the binding signal was found to be 0.174 ± 0.038 E-score.

As to CTCCAGGA, the binding signal came to 0.161 ± 0.0145 E-score.

As for GATCGCCC, the binding signal is 0.379 ± 0.00824 E-score.

As to GATACCTA, the binding signal amounted to 0.472 ± 0.0087 E-score.

As to GAGCGATA, the binding signal was found to be 0.344 ± 0.042 E-score.

For the sequence AATACGAC, the binding signal is 0.18 ± 0.0741 E-score.

As to GATCCCTA, the binding signal is 0.3831 ± 0.000778 E-score.

Regarding CGATCAGA, the binding signal amounted to 0.192 ± 0.0121 E-score.

For AGTATATA, the binding signal was determined as 0.306 ± 0.0599 E-score.

Regarding AAGACGAT, the binding signal was 0.17 ± 0.0796 E-score.

For the sequence ATCACCGA, the binding signal was 0.251 ± 0.0115 E-score.

For the sequence TAGTGAGA, the binding signal came to 0.203 ± 0.0506 E-score.

Take GGCGATAC: the binding signal amounted to 0.4435 ± 0.00237 E-score.

For ATCGATGG, the binding signal was 0.185 ± 0.0344 E-score.

As for CGGATTCC, the binding signal is 0.247 ± 0.00447 E-score.

Regarding GGGATAAC, the binding signal worked out at 0.303 ± 0.0153 E-score.

Take GATCTCCA: the binding signal was determined as 0.239 ± 0.0181 E-score.

In the case of ATCGTTGG, the binding signal turned out to be 0.205 ± 0.01 E-score.

As for AGGCATAT, the binding signal was determined as 0.308 ± 0.0386 E-score.

Consider AGGTATCA, for which the binding signal was 0.487 ± 0.00797 E-score.

As to ATCACTAA, the binding signal stood at 0.166 ± 0.051 E-score.

Take CATAGATA: the binding signal was 0.259 ± 0.0781 E-score.

For the sequence ATCATGGC, the binding signal is 0.209 ± 0.00482 E-score.

As to AGACGGGA, the binding signal came out at 0.2 ± 0.0154 E-score.

Turning to CGAATACG, the binding signal worked out at 0.2 ± 0.0406 E-score.

On to GGTGAGAA, for which the binding signal is 0.162 ± 0.0553 E-score.

Turning to GATCCTGA, the binding signal was 0.301 ± 0.0202 E-score.

With GTATCAAC, the binding signal is 0.475 ± 0.0103 E-score.

ATCGCTAG: the binding signal stood at 0.279 ± 0.0337 E-score.

As to CTAGTATA, the binding signal amounted to 0.242 ± 0.0487 E-score.

For GACACCTC, the binding signal stood at 0.3967 ± 0.00186 E-score.

For the sequence AAGTATAC, the binding signal amounted to 0.338 ± 0.0623 E-score.

Take ATATCTGC: the binding signal is 0.346 ± 0.0315 E-score.

As for CTAGACAC, the binding signal turned out to be 0.158 ± 0.012 E-score.

On to ATACTTGA, for which the binding signal came to 0.222 ± 0.103 E-score.

On to GATGGGGA, for which the binding signal was found to be 0.191 ± 0.049 E-score.

In the case of AGGGGATG, the binding signal stood at 0.201 ± 0.0454 E-score.

Regarding AGTATCAC, the binding signal amounted to 0.464 ± 0.0196 E-score.

Take ACACCATG: the binding signal is 0.306 ± 0.0191 E-score.

For CGGGATAA, the binding signal came to 0.17 ± 0.0308 E-score.

For the sequence CATATATG, the binding signal worked out at 0.23 ± 0.0477 E-score.

On to ATTTGATA, for which the binding signal amounted to 0.397 ± 0.0881 E-score.

ATCGCTCG: the binding signal worked out at 0.199 ± 0.0182 E-score.

With CAGATGAG, the binding signal was found to be 0.203 ± 0.0236 E-score.
